Source: PubChem BioAssay
Rows were chosen to be rich in hits. Some 8.1% of all compounds tested hit in one or more screens of this group.
PINK1 modulator = PINK1 expression modulation; PINK1 immunofluorescence, high-content cytometry, 24 h; Potency, µM (doses to about 76.6 µM), without a hit: top-dose activation (PINK1 increase), actives largely listed as activators; 410,000 compounds, 0.2% hits; AID 624263; active = well fitted activation curve with a large enough effect; inconclusive = small, poorly fitted or top-dose-only effect; cell line not stated here; also: % of control where 0% means no effect; nearly all actives have a fitted effect of over 65% in size
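Compound titrations (5 concentrations, 24 h) on a stable cell line; DMSO and CCCP controls. Endpoint: fixed-cell PINK1 immunofluorescence with mitochondrial, cell and nuclear markers, scanned by microplate cytometer.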
Epigenetic reg = epigenetic control regulation, reporter derepression; AID 1865; 280,000 compounds, 0.2% hits; murine LDR cells, GFP reporter derepression, 30 h; Potency, µM (titrated, usually from 53.9 µM), without a hit: top-dose GFP activation, actives largely listed as activators; also: % of control where 0% means no effect; nearly all actives have a fitted effect of over 60% in size
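GFP-positive cell count by laser-scanning cytometry (objects 20–120 um) after 30 h, 37 C compound exposure of murine LDR cells; reporter is CMV-GFP integrated at a silenced locus, inducible by HDAC or DNMT inhibitors.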
ClpP mod = qHTS Assay for Activators of ClpP. purified B. subtilis ClpP, FRET peptide cleavage, 20 min. Potency, µM (doses to about 57.5 µM), for inactives: at the highest dose activity change, negative = active. 340,000 compounds, 1.9% hits. AID 651965, 2013; active = well fitted falling curve with a large enough effect; inconclusive = small, poorly fitted or top-dose-only effect; inactive = no such curve, though single readings can be large or run the other way; also: the source files actives as falling curves though it sought activators and does not explain the sign; nearly all actives have a fitted effect of over 65% in size
Target sequence (P80244 whole entry, looked up): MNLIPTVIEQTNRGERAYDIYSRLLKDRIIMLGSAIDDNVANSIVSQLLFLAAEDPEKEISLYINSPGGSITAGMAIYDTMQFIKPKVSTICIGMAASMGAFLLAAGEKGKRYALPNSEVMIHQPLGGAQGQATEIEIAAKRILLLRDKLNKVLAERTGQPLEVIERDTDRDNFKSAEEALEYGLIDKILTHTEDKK
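FRET quenching reversal measured ClpP activation: 10 microg/mL B. subtilis ClpP at pH 8 with the FRET-FV decapeptide, read at 430 nm after 320 nm excitation. The 20-min minus 0-min signal was scaled between DMSO/no-enzyme wells and ADEP (5.8 microM final).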
RORg inh = inhibitors of mouse ROR gamma transcriptional activity | Drosophila S2 Gal4-RORgamma UAS-luciferase reporter, 20 h | Potency, µM (top dose mostly 53.6 µM), for the others: at the top dose activity change, negative = inhibition, actives largely listed as inhibitors | 310,000 compounds, 5.4% hits; also: % is scaled to controls: 0 for no effect and ±100 for the full control effect; nearly all actives have a fitted effect of over 60% in size
Target sequence (P51450 whole entry, looked up, the tested form may be a part): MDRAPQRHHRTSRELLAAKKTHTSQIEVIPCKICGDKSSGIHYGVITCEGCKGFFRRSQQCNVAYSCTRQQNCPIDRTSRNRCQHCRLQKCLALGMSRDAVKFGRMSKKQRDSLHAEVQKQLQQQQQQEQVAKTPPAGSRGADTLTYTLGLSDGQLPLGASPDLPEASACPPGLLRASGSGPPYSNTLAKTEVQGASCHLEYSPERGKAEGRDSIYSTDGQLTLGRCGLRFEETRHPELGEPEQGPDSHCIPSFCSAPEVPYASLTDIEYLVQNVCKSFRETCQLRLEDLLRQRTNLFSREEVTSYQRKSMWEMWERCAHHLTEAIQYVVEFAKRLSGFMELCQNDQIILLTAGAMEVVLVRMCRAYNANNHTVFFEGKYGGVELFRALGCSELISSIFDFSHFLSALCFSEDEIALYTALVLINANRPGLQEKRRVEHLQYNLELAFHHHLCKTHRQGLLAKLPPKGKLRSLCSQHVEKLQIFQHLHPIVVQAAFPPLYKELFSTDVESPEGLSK
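ROR gamma transcriptional activity was tracked as Gal4-UAS luciferase output in stably transfected Drosophila Schneider cells, with compound added 1 hr before 700 uM copper sulfate induction and a 20 hr ambient-temperature incubation.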
Gal4-VP16 FLuc = counter-screen for ROR gamma inhibitors: Gal4-VP16 reporter | Potency, µM (titrated, usually from 53.6 µM), for the others: at the highest dose activity, negative = inhibition, actives largely listed as inhibitors | Drosophila S2 Gal4-VP16 UAS-luciferase, luminescence, 20 h | 310,000 compounds, 3.5% hits | AID 2546;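 also: Gal4-VP16 expression switched on by copper sulfate through the metallothionein promoter; % is scaled to controls: 0 for no effect and ±100 for the full control effect; nearly all actives have a fitted effect of over 50% in size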
Sfp inh = blocks B. subtilis Sfp PPTase activity. 310,000 compounds, 3.5% hits. Q9F4F7. Biochemical Sfp PPTase activity, qHTS. Potency, µM, for inactives: largest response in the series, negative = inhibition, hits mostly inhibitors;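 also: the enzyme is Sfp with the accession as filed and its product quenches rhodamine fluorescence; 0% = enzyme reaction without inhibitor and -100% = no enzyme wells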
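Fluorescence-quenching assay with 15 nM Sfp, 5 uM rhodamine-CoA and 12.5 uM BHQ-2-labelled ybbR peptide in pH 7.6 Hepes/MgCl2 buffer. Enzyme was pre-incubated with compound for 15 min at room temperature. Rate was taken from the 30-min fluorescence change (525/598 nm).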
Starred values were filed as active, the others as inactive; ? = inconclusive; · = no result given; [ ] = dose if it differs, or a comment. Unless noted, calls follow the shape of the dose curve; as a rule, active = well fitted curve in the direction sought with a large enough effect; inconclusive = small, poorly fitted or top-dose-only effect, or another doubt; inactive = no such curve, though single readings can be large; an effect the other way counts as inactive or inconclusive. Potency is read from the fitted curve at half-maximal effect.

SMILES	PINK1 modulator	Epigenetic reg	ClpP mod	RORg inh	Gal4-VP16 FLuc	Sfp inh
O=C(Cc1cccs1)N/N=C/C=C\c1ccco1	1%	3%	·	?	?	7.9µM*
Cc1ccccc1NC(=O)c1[nH]cnc1C(=O)NN	5%	·	-15%	-18%	4%	23%
COc1ccc2[nH]cc(CCNC(=S)NC3CCCC3)c2c1	-1%	0%	·	10µM*	?	22%
O=C(NNc1cccc(Cl)n1)Nc1cccc(Cl)c1	2%	0%	0%	10%	4%	-20%
COc1ccc(-c2cc(C(F)(F)F)nc(SCC(=O)Nc3cc(C)on3)n2)cc1OC	9%	-3%	13µM*	12%	1%	-14%
O=C(c1ccc(COc2ccc(Br)cc2)o1)N1N=C(C(F)F)CC1(O)C(F)F (stereo not drawn)	6%	-1%	0%	-20%	?	?
Cc1nn(C)c(N)c1[N+](=O)[O-]	1%	-1%	0%	13%	4%	4%
CC(C)CN=CC1=C(O)c2ccccc2C1=O	-1%	0%	-5%	-25%	-22%	0%
Nc1ccc(-c2nc3ccc(C(=O)O)cc3s2)cc1	-1%	1%	-51%	0.56µM*	0.63µM*	56µM*
COc1ccccc1-c1nccc(NCc2cccc(C)c2)n1	0%	-1%	·	11%	?	-3%
Oc1cc2c(c(Cl)c1O)CCNC[C@H]2c1ccccc1	·	2%	·	24%	0%	79µM*
Cc1ccc(S(=O)(=O)NC(=O)O[C@@H]2C(=O)c3cc(Br)ccc3O[C@H]2c2ccc3c(c2)OCO3)cc1	·	0%	·	-7%	4%	9%
COc1ccccc1C1SCCN1S(C)(=O)=O (stereo not drawn)	-1%	-1%	-1%	0%	2%	6%
COc1ccc(-c2cn3c(n2)sc2cc(C(=O)NCC(C)c4ccccc4)ccc23)cc1 (stereo not drawn)	3%	1%	5%	·	·	·
CCOC(=O)c1sc(NC(=O)c2ccc(OC)cc2)nc1C	6%	-6%	·	-22%	3%	1%
S=c1[nH]nc(-c2cc(-c3ccccc3)n[nH]2)n1/N=C/c1ccc(Cl)c(Cl)c1	10%	2%	·	10µM*	7.9µM*	-24%
Cc1ccc(C)c(N2CCN(C(=O)CN3C(=S)NC(C)(C)CC3C)CC2)c1 (stereo not drawn)	-1%	0%	0%	7.9µM*	?	12%
COc1cc2c(cc1OC)C(=O)CCC2	-1%	·	28µM*	·	·	·
COc1ccc(C(=O)N/N=C/c2cc3ccccc3[nH]c2=O)cc1	0%	-2%	28µM*	-28%	2%	10%
CC(C)c1ccc(NC(=S)Nc2ccc3[nH]c(=O)[nH]c3c2)cc1	-1%	0%	1%	?	?	?
O=C(CSC1=NS(=O)(=O)c2ccccc21)Nc1ccccc1	5%	0%	-1%	?	20µM*	13µM*
COc1ccc(NC(=S)NN2C(C)CCCC2C)cc1 (stereo not drawn)	0%	-1%	2%	7.9µM*	7.1µM*	13%
N/C(=N\OC(=O)c1ccc2c(c1)OCO2)c1ccc(Cl)cc1	-6%[38.3 µM]	9%	-1%	25%	-23%	10%
COc1ccc(Cn2c(=S)[nH]c3cc(C(=O)N4CCN(c5ccccc5)CC4)ccc3c2=O)cc1	15%	·	0%	?	2%	4%
CCOC(=O)c1c(NC(=S)Nc2ccccc2)sc(C)c1C	0%[38.3 µM]	0%	4%	3.5µM*	?	2%
SMILES	PINK1 modulator	Epigenetic reg	ClpP mod	RORg inh	Gal4-VP16 FLuc	Sfp inh
COc1ccc(-c2cc(C(F)(F)F)nc(S(=O)(=O)CCCC(=O)Nc3cccnc3Cl)n2)cc1OC	5%	-1%	·	1.6µM*	?	-11%
O=C(Cc1ccc(Cl)cc1)Nc1ccc(-c2nnc(-c3ccco3)o2)cc1	0%	9%	32µM*	?	?	1%
CC(C)c1ccccc1NC(=S)NCC1(N(C)C)CCCCC1	1%	·	1%	16µM*	?	10%
CCOC(=O)c1c(NC(=O)CN(CC)CC)sc2c1CCC2	·	-1%	-19%	13µM*	?	2%
S=c1[nH]nc(-c2ccc(Cl)cc2Cl)n1-c1ccc2c(c1)OCCO2	-2%	-1%	-12%	3.5µM*	-10%	45µM*
c1ccc(-c2nc(N3CCCCCC3)nc(-n3ccnc3)n2)cc1	7%	0%	0%	?	0%	3%
Cc1ccccc1NC(=S)N(CCN(C)C)C(C)c1ccccn1 (stereo not drawn)	1%	-1%	1%	?	5%	-4%
COc1ccccc1NC(=S)NC1CCCCCCCCCCC1	2%	0%	0%	2.8µM*	?	32%
COc1ccc2c(c1)c1ncn(Cc3ccco3)c(=O)c1n2C	0%	-2%	-4%	24%	?	18µM*
Cc1ccc2nc(CSc3nc(C)ccc3C#N)[nH]c2c1	5%[38.3 µM]	-4%	75%	3.5µM*	2µM*	-15%
COc1ccccc1CNC(=O)C1CCC1	-1%	1%	1%	-13%	0%	9%
Cc1cc(C)nc(SCCC(=O)N(C)C)n1	1%	-9%	-2%	-2%	8%	50µM*
COC(=O)[C@H](C)NC(=O)c1cc2c(cn1)[nH]c1ccccc12	1%	·	·	4%	14%	8.9µM*
CC(=O)N1CCc2cc(S(=O)(=O)C(C)CC(=O)Nc3ccc(Br)c(C)c3)ccc21 (stereo not drawn)	0%	0%	1%	·	·	·
CC(C)CC(NC(=O)NC(CCC(=O)O)C(=O)O)C(=O)O (stereo not drawn)	·	·	·	2%	3%	-5%
